According to PubChem BioAssay AID1851 (National Center for Advancing Translational Sciences (NCATS), 2009):
The campaign covered roughly 16,000 compounds. About 5,800 (36%) were called active. Another 23% or so got no clear call; they are omitted. Calls follow the shape of the dose curve; as a rule, active = well fitted curve in the direction sought with a large enough effect; inconclusive = small, poorly fitted or top-dose-only effect, or effect the other way; inactive = no such curve, though single readings can be large or run the other way. The list shows a part of the results.

molecular target: Cytochrome P450 2C19 (Homo sapiens) (UniProt P33261); assay: Cytochrome panel assay with activity outcomes; settings: recombinant CYP, pro-luciferin dealkylation, luminescence, p450-cyp2c19; series mostly up to 57.1 µM
Sequence (P33261 whole entry, looked up): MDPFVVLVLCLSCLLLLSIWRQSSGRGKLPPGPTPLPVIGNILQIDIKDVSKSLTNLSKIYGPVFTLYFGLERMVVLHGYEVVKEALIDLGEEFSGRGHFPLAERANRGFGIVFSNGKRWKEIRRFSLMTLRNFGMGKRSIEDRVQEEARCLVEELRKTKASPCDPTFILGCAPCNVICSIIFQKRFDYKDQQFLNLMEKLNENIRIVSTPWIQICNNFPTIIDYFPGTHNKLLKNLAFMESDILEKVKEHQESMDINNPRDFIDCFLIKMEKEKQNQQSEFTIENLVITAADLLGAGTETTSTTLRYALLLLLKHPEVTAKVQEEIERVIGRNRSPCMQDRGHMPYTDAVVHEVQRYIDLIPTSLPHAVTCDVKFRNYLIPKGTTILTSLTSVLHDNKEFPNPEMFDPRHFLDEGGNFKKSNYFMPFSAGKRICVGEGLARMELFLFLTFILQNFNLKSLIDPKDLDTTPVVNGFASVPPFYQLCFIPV
% is scaled to controls: 0 for no effect and ±100 for the full control effect.

Row | SMILES | activity, negative = inhibition | AC50
1 | COc1ccc(-c2cc(C(F)(F)F)nc(NCc3cccnc3)n2)cc1 | – | 2.82 µM (active)
2 | C/C(=N/O)[C@@H]1C[C@H](CC(=O)O)C1(C)C | 23% [at 11.4 µM] (inactive) | –
3 | O=C(c1ccco1)N1CCC2(CCCN(Cc3ccncc3)C2)CC1 | – | 10 µM (active)
4 | Fc1cccc(C2NC(=S)NC3=C2N2CCC3CC2)c1 (configuration not stated) | – | inactive
5 | COc1ccccc1C(=O)N/C(=C/c1ccc(Br)cc1)C(=O)NCC(=O)O | – | 25.1 µM (active)
6 | CCOC(=O)c1[nH]c2cc(OC)c(OC)cc2c1NC(=O)c1ccc2c(c1)OCO2 | – | inactive
7 | CCN(CC)CCOc1ccc(/C(=C(\Cl)c2ccccc2)c2ccccc2)cc1 | -31.9% [at 25.6 µM] (inactive) | –
8 | Cc1ncc(COP(=O)(O)O)c(C)c1O | 11.9% [at 11.4 µM] (inactive) | –
9 | COc1ccccc1CN1CCC2(CC1)CCN(C(=O)c1c(C)noc1C)CC2 | – | inactive
10 | CCC/C=C(\CCC)C(NC(=O)c1ccc(C(F)(F)F)cc1)c1ccccc1 (configuration not stated) | – | 10 µM (active)
11 | O=C(c1cnccn1)N1CCC2(CC1)CN(c1ccccc1)C2 | – | inactive
12 | Cc1ccccc1N1CCN(S(=O)(=O)C[C@@]23CC[C@H](C[C@H]2NC(=O)[C@@H](N)CCS(C)(=O)=O)C3(C)C)CC1 | – | inactive
13 | C/C(=N\NC(=O)c1ccncc1)c1ccc2ccccc2c1O | – | 0.501 µM (active)
14 | Cc1noc(C)c1C(=O)N1CCC[C@@]2(CCN(c3ncccn3)C2)C1 | – | inactive
15 | COc1ccc(NC(=O)CN2c3cccc4cccc(c34)S2(=O)=O)cc1 | – | 10 µM (active)
16 | NCCCCNCCCN | – | inactive
17 | CCCNC(=O)NS(=O)(=O)c1ccc(Cl)cc1 | – | inactive
18 | Cc1cc(Cl)ccc1OCC(=O)NCc1ccncc1 | – | 1.26 µM (active)
19 | O=c1c(-c2cccs2)nc2cnc(Oc3ccccc3)nc2n1Cc1cccs1 | – | inactive
20 | CCOC(=O)CNc1c(-c2ccccc2)nc2ccc(Cl)cn12 | – | 5.01 µM (active)
21 | CC(C)CN1CCC2(CC1)CCN(C(=O)c1cccn1C)CC2 | – | inactive
22 | COc1ccc(CNc2ccnc(-c3c(C)noc3C)n2)c(OC)c1 | – | 1.58 µM (active)
23 | Cc1nc(-c2c(C(F)(F)F)noc2-c2ccc(O)cc2O)cs1 | – | 1.26 µM (active)
24 | c1coc(CN2CCN(C(c3cccs3)c3nnnn3C3CCCC3)CC2)c1 (configuration not stated) | – | 10 µM (active)
25 | Oc1ccccc1CNCc1ccccc1O | -44.5% [at 11.4 µM] (inactive) | –

Row | SMILES | activity, negative = inhibition | AC50
26 | CCOc1ccc(-n2c(SCC(=O)Nc3ccccc3C)n[nH]c2=O)cc1 | – | 5.62 µM (active)
27 | Cc1ccc(N2C(=O)CSC2c2cccnc2)cc1F (configuration not stated) | – | 20 µM (active)
28 | COc1ccc(-c2nc3cnc(N(C)C)nc3n(CCc3ccccc3)c2=O)cc1 | – | inactive
29 | OC[C@@H](O)[C@@H](O)[C@@H](O)[C@@H](O)c1nc2ccc(Cl)cc2[nH]1 | -0.441% [at 11.4 µM] (inactive) | –
30 | O=C(NNC(=O)C1CCN(S(=O)(=O)c2ccc(Cl)cc2)CC1)c1ccc(Cl)cc1 | – | inactive
31 | O=C1c2ccccc2C(=O)N1CCSC(=S)N1CCOCC1 | – | 1.58 µM (active)
32 | CC(C)(C)CNCCO | 7.05% [at 11.4 µM] (inactive) | –
33 | Cc1cnc(CNc2cc(-c3cccc(C#N)c3)ncn2)cn1 | – | inactive
34 | Cc1[nH]c2ccccc2c1/C=C(\C#N)C(=O)NC(C)c1ccccc1 (configuration not stated) | – | 11.2 µM (active)
35 | COc1ccc(CNC(=O)c2cnc(C)cn2)cc1 | – | 14.1 µM (active)
36 | CC(=O)OCC1=C(C(=O)O)N2C(=O)[C@@H](NC(=O)CSc3ccncc3)[C@@H]2SC1 | – | inactive
37 | O=C(CO)N/N=C/c1ccccc1F | – | inactive
38 | O=[N+]([O-])C1=CC=C2C(=NC3(CCCCC3)N2O)C1=NC1CCCCC1 | – | 3.16 µM (active)
39 | O=C(Oc1ccc2c(c1)CN(Cc1ccccc1)CO2)c1ccccc1 | -25.4% [at 11.4 µM] (inactive) | –
40 | COc1ccc2[nH]cc(CCNc3ncnc4ccc(-c5cccc(C#N)c5)cc34)c2c1 | – | 7.94 µM (active)
41 | CCOc1ccc(C(F)(F)F)cc1NC(C)=O | – | 28.2 µM (active)
42 | CCCCCCCNS(=O)(=O)c1cccc2c(Cl)cccc12 | – | 0.126 µM (active)
43 | COc1ccc(NC(=S)Nc2ccccc2)cc1 | – | 2 µM (active)
44 | c1ccc(CN(CC2=NCCN2)c2ccccc2)cc1 | – | inactive
45 | O=C(c1cc(C(F)(F)F)cc(C(F)(F)F)c1)N1CCC[C@@]2(CCN(Cc3nccs3)C2)C1 | – | inactive
46 | CC1(C)OC(=O)C(=CNc2cccc(O)c2)C(=O)O1 | – | inactive
47 | Nc1ccc(S(=O)(=O)Nc2nccs2)cc1 | 7.08% [at 25.6 µM] (inactive) | –
48 | Cc1nc2cncnc2n(C2CC2)c1=O | – | 3.98 µM (active)
49 | Cc1cc(SCC(=O)c2cccs2)nc2c(C)cccc12 | – | 3.16 µM (active)
50 | COc1cccc2c1C(=O)c1c(O)c3c(c(O)c1C2=O)C[C@](O)(C(=O)CO)C[C@H]3O[C@@H]1C[C@H](N)[C@H](O)[C@H](C)O1 | 14.8% [at 25.6 µM] (inactive) | –

Row | SMILES | activity, negative = inhibition | AC50
51 | O=C1[C@H]2CCn3c(=O)n(-c4ccccc4)c(=O)n3[C@H]2[C@H](O)[C@H]2O[C@@H]12 | -1.55% [at 11.4 µM] (inactive) | –
52 | COc1ccc2c(c1)c(CC(=O)O)c(C)n2C(=O)c1ccccc1 | – | inactive
53 | COc1cccc(-c2nc(N(C)Cc3ccco3)c3ccccc3n2)c1 | – | 20 µM (active)
54 | COc1cccc(-c2cc(NCc3cccnc3)ncn2)c1 | – | 10 µM (active)
55 | O=C1c2cccc3cccc(c23)C(=O)N1CC1CCN(CC(O)COc2ccc3ccccc3c2)CC1 (configuration not stated) | – | 7.08 µM (active)
56 | Clc1ccc2c(c1)C1=C(C(c3ccncc3)O2)C(c2ccc(Br)cc2)n2ncnc2N1 (configuration not stated) | – | 0.708 µM (active)
57 | CCOC(=O)C(C)(C)[C@H](O)C(C)C | 3.67% [at 11.4 µM] (inactive) | –
58 | CCOC(=O)NCN1C(=O)C2C3C=CC(C3)C2C1=O (configuration not stated) | – | 28.2 µM (active)
59 | CCOC(=O)CSc1nnc(CSc2nc3sc4c(c3c(=O)[nH]2)CCCC4)n1-c1ccccc1 | – | 2.51 µM (active)
60 | OC(COCC1COc2ccccc2O1)CN1CCc2ccccc2C1 (configuration not stated) | – | 5.01 µM (active)
61 | CNC(=S)N1N=C(c2ccc(OC)cc2)CC1c1ccc(N(C)C)cc1 (configuration not stated) | – | 3.16 µM (active)
62 | N#Cc1c(-c2ccccc2)nc2n(c1=O)CCS2 | – | 15.8 µM (active)
63 | COC(=O)c1cc(NS(=O)(=O)c2ccc(N3CCCCCC3)c([N+](=O)[O-])c2)cc(C(=O)OC)c1 | – | 5.62 µM (active)
64 | Cn1c(=O)c(-c2cc(F)cc(F)c2)nc2cnc(N3CCOCC3)nc21 | – | inactive
65 | COc1ccccc1CCn1c(=O)c(-c2cccs2)nc2cncnc21 | – | 2 µM (active)
66 | CC1(C)CC(=O)c2c(Cc3ccccc3)n[nH]c2C1 | – | 15.8 µM (active)
67 | COc1cccc(-c2nccc(N(C)Cc3ccco3)n2)c1 | – | 5.01 µM (active)
68 | COc1ccccc1-c1ccc2ncnc(NCc3ccccc3)c2c1 | – | 3.98 µM (active)
69 | O=C(CCc1ccccc1)Nc1ncn[nH]1 | – | inactive
70 | CSc1nc(Cl)cc(N(CCO)CCO)n1 | – | inactive
71 | Cc1cc2c(nc1C)CCCN2CC(O)CN1CCCc2nc(C)c(C)cc21 | 6.93% [at 11.4 µM] (inactive) | –
72 | O=C1C2C3c4ccccc4C(c4ccccc43)C2C(=O)N1c1nc(-c2ccccc2)cs1 (configuration not stated) | – | 1.78 µM (active)
73 | Cc1cc(NC(=O)CSc2nnc(-c3ccccc3)n2Cc2ccco2)no1 | – | 10 µM (active)
74 | O=[N+]([O-])c1ccc(N2CCCC2)cc1N1CCCC1 | – | 4.47 µM (active)
75 | Cc1ccc(NC(=O)Cn2cnc3c(cnn3C(C)(C)C)c2=O)cc1 | – | inactive

Row | SMILES | activity, negative = inhibition | AC50
76 | CCOC(=O)C(NC(C)=O)C(OC(C)=O)c1cccc(N(CCO)CCO)c1 (configuration not stated) | – | inactive
77 | CN(CCO)Cc1ncccc1O | 42.9% [at 11.4 µM] (inactive) | –
78 | CCCCCC(=O)Nc1cccc(-c2nc3ncccc3o2)c1 | – | 14.1 µM (active)
79 | CN(C)c1ccc(C(c2ccc(N(C)C)cc2)c2ccc([N+](=O)[O-])cc2)cc1 | -36.9% [at 11.4 µM] (inactive) | –
80 | COc1ccc(/C=N/OCc2nc3c4c(ncn3n2)Oc2ccc3ccccc3c2C4c2ccccc2)cc1 (configuration not stated) | – | 0.0794 µM (active)
81 | CC(C)(C)C(=O)[C@H]1[C@H](c2ccccc2)[C@@]2(N=C(c3ccccc3)OC2=O)C2c3ccccc3C=NN21 (some centres not stated) | – | 1.12 µM (active)
82 | O=C(O)CCN1C(=S)CSC1=S | 27% [at 11.4 µM] (inactive) | –
83 | CCC[C@H]1C[C@H](C(=O)N[C@H]([C@@H]2O[C@H](SC)[C@@H](O)[C@H](O)[C@@H]2O)[C@H](C)O)N(C)C1 | – | inactive
84 | COc1ccc(NC(=O)C2c3cc(OC)c(OC)cc3C(=O)N(C)C2c2cccnc2)cc1OC (configuration not stated) | – | inactive
85 | Nc1ccc(S(=O)(=O)Nc2cnc3ccccc3n2)cc1 | – | inactive
86 | CO[C@H]1COC(=O)[C@@H](CCSC)NC(=O)C/C=C\[C@@H](C)[C@H](OC)COC(=O)[C@@H](OCc2ccccc2)/C=C\[C@@H]1C | -26% [at 11.4 µM] (inactive) | –
87 | CN(C)c1ncc2nc(-c3ccc(F)cc3)c(=O)n(Cc3cccs3)c2n1 | – | inactive
88 | CN(CC(=O)Nc1ccc(F)c(F)c1)S(=O)(=O)c1cccc2nsnc12 | – | 3.55 µM (active)
89 | NC(=O)C1(N2CCCCC2)CCN(C(=O)c2cccn3c(=O)c4cc(Cl)ccc4nc23)CC1 | – | 14.1 µM (active)
90 | COc1cc(C(=O)NCc2cccc3ccccc23)cc(Cl)c1OC | – | 3.16 µM (active)
91 | CCN(CC(=O)NCc1cccs1)S(=O)(=O)c1ccc(C(C)C)cc1 | – | 5.62 µM (active)
92 | CCCCN1C(=O)CN(CCc2ccccc2)C(=O)C1c1ccc(OC)cc1 (configuration not stated) | – | 7.08 µM (active)
93 | CCN1CCN(CC(=O)N2c3ccccc3CC2C)CC1 (configuration not stated) | – | inactive
94 | Cc1cccc(N(CC(=O)NCCSCc2ccco2)S(=O)(=O)c2ccccc2)c1 | – | 2.51 µM (active)
95 | Cc1ccc(/C=C/C2=Cc3c(sc(NC(=O)CSc4n[nH]c(N)n4)c3C#N)C(C)(C)C2)o1 | – | 4.47 µM (active)
96 | CCOCC(=O)Nc1c(C(=O)Nc2ccccc2OC)oc2ccccc12 | – | inactive
97 | CCOC(=O)/C(C#N)=C\N(C)C | – | inactive
